Measured values: PubChem BioAssay (EPA / NIEHS)
Several values for one entry are separate records, joined by “and”; a condition that tells them apart may be missing. Identical values can stand only once. Some structures have more than one record in an assay (separate samples or runs), and their calls can disagree. Activity calls are given as the source filed them. Rule for the calls: active = hit-call score of the fitted dose curve at least 0.9, where 1 is the maximum; inactive = score below 0.9.

assay: CCTE_Shafer_MEA_acute_burst_duration_mean: CCTE's Neural Acute Assay for Mean Burst Duration, Shafer Lab (AID 2284014);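 note: hits are decreases in mean burst duration relative to DMSO controls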
Summary of the method: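 Mean burst duration was compared between a 40 min baseline and a 40 min recording in the presence of compound (0.03-40 uM, 37 C), giving percent change per well. Cultures were rat cortical neurons at DIV 13 or 15; wells needed ≥10 active electrodes.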

| Compound | outcome | AC50 |
| --- | --- | --- |
| CC(C)(OOC(C)(C)c1ccccc1)c1ccccc1 | inactive | – |
| ClC1=C(Cl)C2(Cl)C3C(Cl)C=CC3C1(Cl)C2(Cl)Cl (stereo unspecified) | inactive | – |
| Clc1ccc(C(c2ccc(Cl)cc2)C(Cl)(Cl)Cl)cc1 | inactive | – |
| N#CC(Br)Br | inactive | – |
| O=Cc1ccco1 | inactive | – |
| c1ccc(NNc2ccccc2)cc1 | inactive | – |
| c1ccc(N=Nc2ccccc2)cc1 | inactive | – |
| CCCCOC(=O)c1ccccc1C(=O)OCc1ccccc1 | inactive | – |
| O=[N+]([O-])C(Br)(CO)CO | – | 30.4 µM (active) |
| CC(C)(C)C(O)(CCc1ccc(Cl)cc1)Cn1cncn1 (stereo unspecified) | inactive | – |
| CC(C)(O)c1cnn2c(-c3ccc(F)c(-c4c(F)cccc4C#N)c3)cnc2n1 | inactive | – |
| Cc1cc(N=Nc2ccccc2C)ccc1N | inactive | – |
| O=P(OCCCl)(OCCCl)OCCCl | inactive | – |
| CCCCCOC(=O)c1ccccc1C(=O)OCCCCC | inactive | – |
| COC(=O)Nc1nc2ccccc2[nH]1 | inactive | – |
| CCC[CH2][Sn]([Cl])([CH2]CCC)[CH2]CCC | inactive | 0.347 µM (active) |
| O=C(Oc1ccc(Br)cc1)N1CCN2CCC1CC2 | inactive | – |
| Clc1ccc(C(c2ccc(Cl)cc2)C(Cl)Cl)cc1 | inactive | – |
| CCCCCCCCn1sccc1=O | – | 6.78 µM (active) |
| CCC(C)c1ccc(O)cc1 (stereo unspecified) | inactive | – |
| O=[N+]([O-])c1ccc(Oc2ccc(Cl)cc2Cl)cc1 | inactive | – |
| [Cl-].[Cl-].[Hg+2] | – | 29.8 µM (active) |
| O=C(N[C@H](c1ccccc1)[C@@H]1CN2CCC1CC2)c1c(Cl)ccc(C(F)(F)F)c1Cl | inactive | – |
| ClCCOCCCl | inactive | – |
| CCN(CC)CCO | inactive | – |
| CCN(CC)N=O | inactive | – |
| CC(C)COC(=O)c1ccccc1C(=O)OCC(C)C | – | 20 µM (active) |
| C[N+](C)(C)CC1CO1 (stereo unspecified) | inactive | – |
| ClC1=C(Cl)[C@]2(Cl)[C@H]3[C@H]([C@@H]4C=C[C@H]3C4)[C@@]1(Cl)C2(Cl)Cl | inactive | – |
| Cc1ccc(N)c(N)c1 | inactive | – |

assay: CCTE_Shafer_MEA_acute_per_burst_spike_number_mean: CCTE's Neural Acute Assay for Average Number of Spikes Per Burst, Shafer Lab (AID 2284015);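 note: hits are decreases in mean spikes per burst versus baseline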
Summary of the method: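 Rat primary cortical neurons on 48-well MEAs (DIV 13 or 15) were treated with 0.03-40 uM compound at 37 C. Mean spikes per burst over 40 min were recorded before and after exposure and expressed as percent change from baseline, relative to DMSO.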

| Compound | outcome | AC50 |
| --- | --- | --- |
| CC(C)(OOC(C)(C)c1ccccc1)c1ccccc1 | inactive | – |
| ClC1=C(Cl)C2(Cl)C3C(Cl)C=CC3C1(Cl)C2(Cl)Cl (stereo unspecified) | – | 4.15 µM (active) |
| Clc1ccc(C(c2ccc(Cl)cc2)C(Cl)(Cl)Cl)cc1 | inactive | – |
| N#CC(Br)Br | inactive | – |
| O=Cc1ccco1 | inactive | – |
| c1ccc(NNc2ccccc2)cc1 | – | 20 µM (active) |
| c1ccc(N=Nc2ccccc2)cc1 | inactive | – |
| CCCCOC(=O)c1ccccc1C(=O)OCc1ccccc1 | – | 5 µM (active) |
| O=[N+]([O-])C(Br)(CO)CO | – | 20 µM (active) |
| CC(C)(C)C(O)(CCc1ccc(Cl)cc1)Cn1cncn1 (stereo unspecified) | inactive | – |
| CC(C)(O)c1cnn2c(-c3ccc(F)c(-c4c(F)cccc4C#N)c3)cnc2n1 | inactive | – |
| Cc1cc(N=Nc2ccccc2C)ccc1N | – | 20 µM (active) |
| O=P(OCCCl)(OCCCl)OCCCl | inactive | – |
| CCCCCOC(=O)c1ccccc1C(=O)OCCCCC | – | 4.26 µM (active) |
| COC(=O)Nc1nc2ccccc2[nH]1 | inactive | – |
| CCC[CH2][Sn]([Cl])([CH2]CCC)[CH2]CCC | – | 198 nM (active) and 150 nM (active) |
| O=C(Oc1ccc(Br)cc1)N1CCN2CCC1CC2 | inactive | – |
| Clc1ccc(C(c2ccc(Cl)cc2)C(Cl)Cl)cc1 | inactive | – |
| CCCCCCCCn1sccc1=O | inactive | – |
| CCC(C)c1ccc(O)cc1 (stereo unspecified) | – | 32 µM (active) |
| O=[N+]([O-])c1ccc(Oc2ccc(Cl)cc2Cl)cc1 | inactive | – |
| [Cl-].[Cl-].[Hg+2] | inactive | – |
| O=C(N[C@H](c1ccccc1)[C@@H]1CN2CCC1CC2)c1c(Cl)ccc(C(F)(F)F)c1Cl | inactive | – |
| ClCCOCCCl | inactive | – |
| CCN(CC)CCO | inactive | – |
| CCN(CC)N=O | inactive | – |
| CC(C)COC(=O)c1ccccc1C(=O)OCC(C)C | – | 6.45 µM (active) |
| C[N+](C)(C)CC1CO1 (stereo unspecified) | inactive | – |
| ClC1=C(Cl)[C@]2(Cl)[C@H]3[C@H]([C@@H]4C=C[C@H]3C4)[C@@]1(Cl)C2(Cl)Cl | inactive | – |
| Cc1ccc(N)c(N)c1 | inactive | – |
